Results: PubChem BioAssay AID1159580 (chemical genetic matrix, 2015)
The campaign covered roughly 5,500 compounds. About 2,000 (36%) were called active. Not shown: some 18% with an inconclusive outcome. No stated cut-off is given here; in the data, active means normalized growth mostly below about 0.91 (no sharp cut-off); inconclusive means no clear call, values can overlap the other calls; inactive means mostly above about 0.92. The list shows a part of the results.

Test: chemical genetic growth profiling, strain panel (AID 1159580);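 further: tested at 20 µM; growth read once vehicle control cultures reached saturation at 30 °C; 1 = growth at the plate median or of vehicle wells; lower values mean less growth of the strain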
Conditions: growth OD

Measured: normalized growth

Nc1ncnc2c1ncn2[C@@H]1O[C@H](CO)[C@@H](O)[C@H]1O
inactive: S. cerevisiae deletion strains, locus YJR066W, strain TOR1, hits give low values 0.966 | S. cerevisiae deletion strains, locus YJR075W, strain HOC1, hits give low values 0.99 | S. cerevisiae deletion strains, locus YKL009W, strain mrt4, hits give low values 0.961 | S. cerevisiae deletion strains, locus YKL068W, hits give low values 0.983 | S. cerevisiae deletion strains, locus YKL085W, strain MDH1 (second series), hits give low values 0.965 | S. cerevisiae deletion strains, locus YKL085W, strain MDH1, hits give low values 0.965 | S. cerevisiae deletion strains, locus YKL160W, strain elf1, hits give low values 0.955 | S. cerevisiae deletion strains, locus YKR001C, strain vps1, hits give low values 0.997 | S. cerevisiae deletion strains, locus YKR026C, strain gcn3, hits give low values 0.987 | S. cerevisiae deletion strains, locus YKR091W, strain srl3, hits give low values 0.994 | S. cerevisiae deletion strains, locus YLL001W, strain dnm1, hits give low values 0.922 | S. cerevisiae deletion strains, locus YLL026W, hits give low values 0.99 | S. cerevisiae deletion strains, locus YLL041C, strain sdh2, hits give low values 0.99 | S. cerevisiae deletion strains, locus YLR027C, strain aat2, hits give low values 0.994 | S. cerevisiae deletion strains, locus YLR039C, strain RIC1, hits give low values 0.95 | S. cerevisiae deletion strains, locus YLR058C, strain SHM2, hits give low values 0.971 | S. cerevisiae deletion strains, locus YLR102C, strain apc9, hits give low values 0.978 | S. cerevisiae deletion strains, locus YLR113W, strain HOG1, hits give low values 1.01 | S. cerevisiae deletion strains, locus YLR221C, strain rsa3, hits give low values 0.95 | S. cerevisiae deletion strains, locus YLR258W, strain gsy2, hits give low values 0.975 | S. cerevisiae deletion strains, locus YLR262C, strain YPT6 (second series), hits give low values 0.974 | S. cerevisiae deletion strains, locus YLR262C, strain YPT6, hits give low values 0.913 | S. cerevisiae deletion strains, locus YLR268W, strain sec22, hits give low values 1 | S. cerevisiae deletion strains, locus YLR320W, strain mms22, hits give low values 0.939 | S. cerevisiae deletion strains, locus YLR330W, strain CHS5, hits give low values 0.993 | S. cerevisiae deletion strains, locus YLR342W, strain FKS1 (second series), hits give low values 1.03 | S. cerevisiae deletion strains, locus YLR342W, strain FKS1, hits give low values 0.993 | S. cerevisiae deletion strains, locus YLR357W, strain rsc2, hits give low values 0.983 | S. cerevisiae deletion strains, locus YLR370C, strain arc18, hits give low values 0.967 | S. cerevisiae deletion strains, locus YLR371W, strain rom2, hits give low values 0.978 | S. cerevisiae deletion strains, locus YLR384C, strain iki3, hits give low values 0.982 | S. cerevisiae deletion strains, locus YLR418C, strain cdc73, hits give low values 0.945 | S. cerevisiae deletion strains, locus YML016C, strain PPZ1, hits give low values 0.987 | S. cerevisiae deletion strains, locus YML032C, strain rad52, hits give low values 0.949 | S. cerevisiae deletion strains, locus YML120C, strain ndi1, hits give low values 0.952 | S. cerevisiae deletion strains, locus YML124C, strain tub3, hits give low values 0.988 | S. cerevisiae deletion strains, locus YMR058W, strain fet3, hits give low values 0.995 | S. cerevisiae deletion strains, locus YMR078C, strain ctf18, hits give low values 0.972 | S. cerevisiae deletion strains, locus YMR125W, strain sto1, hits give low values 0.982 | S. cerevisiae deletion strains, locus YMR129W, hits give low values 0.995 | S. cerevisiae deletion strains, locus YMR205C, strain PFK2, hits give low values 0.944 | S. cerevisiae deletion strains, locus YMR223W, strain ubp8, hits give low values 0.956 | S. cerevisiae deletion strains, locus YMR231W, strain pep5, hits give low values 0.992 | S. cerevisiae deletion strains, locus YMR263W, strain SAP30, hits give low values 0.982 | S. cerevisiae deletion strains, locus YMR307W, strain GAS1, hits give low values 0.98 | S. cerevisiae deletion strains, locus YNL067W, strain RPL9B, hits give low values 0.967 | S. cerevisiae deletion strains, locus YNL071W, strain lat1, hits give low values 1 | S. cerevisiae deletion strains, locus YNL153C, strain GIM3, hits give low values 0.98 | S. cerevisiae deletion strains, locus YNL183C, strain NPR1, hits give low values 0.975 | S. cerevisiae deletion strains, locus YNL209W, strain ssb2, hits give low values 0.988 | S. cerevisiae deletion strains, locus YNL233W, strain BNI4, hits give low values 0.991 | S. cerevisiae deletion strains, locus YNL248C, strain rpa49, hits give low values 1.01 | S. cerevisiae deletion strains, locus YNL250W, strain rad50, hits give low values 0.978 | S. cerevisiae deletion strains, locus YNL271C, strain bni1, hits give low values 0.979 | S. cerevisiae deletion strains, locus YNL298W, strain CLA4, hits give low values 0.963 | S. cerevisiae deletion strains, locus YNL307C, strain MCK1, hits give low values 0.978 | S. cerevisiae deletion strains, locus YNL322C, strain KRE1 (second series), hits give low values 0.978 | S. cerevisiae deletion strains, locus YNR049C, strain mso1, hits give low values 0.982 | S. cerevisiae deletion strains, locus YNR052C, strain pop2, hits give low values 0.977 | S. cerevisiae deletion strains, locus YOL006C, strain TOP1, hits give low values 1.02 | S. cerevisiae deletion strains, locus YOL012C, strain htz1 0.737 | S. cerevisiae deletion strains, locus YOL147C, strain pex11, hits give low values 0.987 | S. cerevisiae deletion strains, locus YOR001W, strain rrp6, hits give low values 1.02 | S. cerevisiae deletion strains, locus YOR061W, strain CKA2, hits give low values 0.96 | S. cerevisiae deletion strains, locus YOR069W, strain VPS5, hits give low values 0.99 | S. cerevisiae deletion strains, locus YOR070C, strain gyp1, hits give low values 0.987 | S. cerevisiae deletion strains, locus YOR080W, strain dia2, hits give low values 0.995 | S. cerevisiae deletion strains, locus YOR083W, strain WHI5, hits give low values 0.96 | S. cerevisiae deletion strains, locus YOR106W, strain vam3, hits give low values 0.971 | S. cerevisiae deletion strains, locus YOR136W, strain idh2, hits give low values 0.982 | S. cerevisiae deletion strains, locus YOR144C, strain elg1, hits give low values 0.978 | S. cerevisiae deletion strains, locus YOR184W, strain ser1, hits give low values 0.967 | S. cerevisiae deletion strains, locus YOR231W, strain MKK1, hits give low values 1.03 | S. cerevisiae deletion strains, locus YOR265W, strain rbl2, hits give low values 0.983 | S. cerevisiae deletion strains, locus YOR270C, strain vph1, hits give low values 0.966 | S. cerevisiae deletion strains, locus YOR290C, strain snf2, hits give low values 0.955 | S. cerevisiae deletion strains, locus YOR316C, strain cot1, hits give low values 0.978 | S. cerevisiae deletion strains, locus YPL051W, strain arl3, hits give low values 0.988 | S. cerevisiae deletion strains, locus YPL078C, strain atp4, hits give low values 0.969 | S. cerevisiae deletion strains, locus YPL106C, strain sse1, hits give low values 0.955 | S. cerevisiae deletion strains, locus YPL240C, strain hsp82, hits give low values 0.998 | S. cerevisiae deletion strains, locus YPL241C, strain CIN2, hits give low values 0.99 | S. cerevisiae deletion strains, locus YPL256C, strain CLN2, hits give low values 0.982 | S. cerevisiae deletion strains, locus YPR119W, strain clb2, hits give low values 0.984 | S. cerevisiae deletion strains, locus YPR141C, strain kar3, hits give low values 0.972 | S. cerevisiae deletion strains, locus YPR163C, strain tif3, hits give low values 0.969 | S. cerevisiae deletion strains, locus YPR167C, strain met16, hits give low values 0.963 | S. cerevisiae deletion strains, strain wtn01, hits give low values 1.02 | S. cerevisiae strains, strain wild type, hits give low values 0.989
